In PubChem BioAssay (NCATS) one finds activation and Potency data, which are given here for 13 molecules.

Each structure is given as a SMILES string. Where “and” joins values, the source holds several entries; their conditions need not be identical. Equal values may be shown once. Records with an inconclusive call do not appear. Unmarked numbers belong to inactive results. Calls of active or inactive are those of the source. Calls follow the shape of the dose curve; as a rule, active = well fitted activation curve with a large enough effect; inconclusive = small, poorly fitted or top-dose-only effect; inactive = no such curve, though single readings can be large or run the other way. Peptide text beside a SMILES is read from it. * marks the point of attachment. PhAc = O=C(Cc1ccccc1)*
Potency is read from the fitted curve at half-maximal effect.

The target of the assay is Cellular tumor antigen p53 (Homo sapiens) (UniProt P04637). Put plainly: Primary qHTS for small molecule compounds that upregulate eGFP-tagged delta133p53alpha (in N-terminal) cells. (AID 2060322). Also: nearly all actives have a fitted effect of over 75% in size.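 As to activation: series mostly up to about 56 µM; 0% = DMSO vehicle and 100% = reference activator.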 The note with it: NCI-H358 eGFP-delta133p53alpha fluorescence, 24 h; activation: active compounds read high. The method in brief: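 NCI-H358 cells pre-induced 24 h with 10 ng/ml doxycycline to express N-terminal eGFP-delta133p53alpha, then dosed 24 h at 37C without doxycycline; fixed, Hoechst-stained, GFP intensity by laser scanning cytometry, normalized to DMSO (0%) and 57.5 uM 5-azacytidine (100%).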
Chain of Cellular tumor antigen p53 (Homo sapiens) (P04637 whole entry, looked up): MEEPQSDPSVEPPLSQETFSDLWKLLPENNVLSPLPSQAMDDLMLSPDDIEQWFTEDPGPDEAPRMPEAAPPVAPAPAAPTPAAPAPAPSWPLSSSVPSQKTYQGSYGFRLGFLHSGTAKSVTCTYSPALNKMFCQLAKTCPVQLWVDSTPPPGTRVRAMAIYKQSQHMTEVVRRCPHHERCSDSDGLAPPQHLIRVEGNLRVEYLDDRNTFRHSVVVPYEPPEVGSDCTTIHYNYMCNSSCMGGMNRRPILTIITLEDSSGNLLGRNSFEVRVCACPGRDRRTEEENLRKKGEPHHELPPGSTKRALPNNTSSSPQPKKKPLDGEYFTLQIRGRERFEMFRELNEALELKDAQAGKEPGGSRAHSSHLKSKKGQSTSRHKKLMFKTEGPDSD
In the case of `CC(C)c1ccccc1OC(=O)NCCc1ccc2ccccc2c1`, the activation was 2.39%. Regarding `CCN1CCN(Cc2ccc(NC(=O)c3ccc(C)c(Oc4ncnc5[nH]c(C)cc45)c3)cc2C(F)(F)F)CC1`, the Potency was 23.9 µM (active). Regarding `CCCC(Nc1nc(-c2ccc(NC(=O)NCC)c(OC)c2)ncc1C)c1cccnc1` (stereo not drawn), the activation is -2.86%. Consider `CNC(=O)O[C@H]1COc2ccc(N3CCN(C4COC4)CC3)cc2[C@@H]1NC(=O)c1ccc(F)cc1`, for which the activation is -1.43%. With `CC(NCCCc1cccc(C(F)(F)F)c1)c1cccc2ccccc12` (stereo not drawn), the activation was -2.86%. Still for that read-out and setting: for `CCCCc1ccc(C(=O)Nc2cc(-c3ccc(Cl)cc3)nn2-c2ccc(Cl)cc2)cc1` the value was 6.68%; for `O=C(Nc1cccc(C(F)(F)F)c1)Nc1ccc(Br)cc1-c1nn[nH]n1`, -5.73%; for `O=C(NCCCN1CCC2(CC1)OCc1ccccc12)[C@H]1CCCN1Cc1ccccc1`, 0.477%. As for `CCc1cc2c(=O)c(-c3nc4ccccc4s3)coc2c(CN2CCCCC2)c1O`, the activation is 0.955%. In the case of `CCOC(=O)CNC(=O)[C@@H]1CCCN1C(=O)Cc1ccccc1` (PhAc-Pro-Gly-OEt), the activation is 13.8%. The same measure, in the same setting: the value for `CCCCOc1cc(C(=O)OCCN(CC)CC)ccc1N` was -2.82% and 0%. In the case of `CC(C)(C)c1cc(Br)cc([C@H](CC(=O)O)NC(=O)CNC(=O)c2cc(O)cc(NC3=NCC(O)CN3)c2)c1` (stereo partly drawn), the activation was -5.25%. With `Cc1cc(C(=O)N2CCCCc3ccccc32)ccc1CNC(=O)N1CCC[C@H]1C(=O)N(C)C`, the activation was 4.3%.
